# Assay outcomes: PubChem, National Center for Advancing Translational Sciences (NCATS)
# D1 antagonist: antagonists of human D1 dopamine receptor; P21728; HEK293 TREx D1 cells, calcium flux, dopamine EC80; stronger effect = lower value; activity change, negative = inhibition, % at 10 µM; 360,000 compounds, 3.2% hits; AID 504652; in the data active = activity change below about -30%; also: % is scaled to controls: 0 for no effect and ±100 for the full control effect
#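 After overnight tetracycline induction at 30 C, force-coupled D1 HEK293 cells took up a no-wash calcium dye at room temperature. Compounds were added and monitored 180 s, and the response to EC80 dopamine was then recorded.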
# D1 ag: activates the human D1 dopamine receptor; AID 504660; P21728; activation, % at 2 µM; HEK293 T-REx D1 cells, calcium flux, agonist mode; 360,000 compounds, 1% hits; also: 0% is about no effect
#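 Inducible HEK293 T-REx D1 cells, force-coupled to calcium signalling, were plated at 4000 cells/well with tetracycline and held overnight at 30 C. After no-wash calcium dye loading, compound-evoked calcium rise over 180 s flagged agonists.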
# TRHR agonist: activates the human TRH receptor | P34981 | TRHR cells, calcium flux fluo-8, FDSS agonist mode | activation, % at 2 µM | 360,000 compounds, 0.18% hits | AID 493084; also: 0% is about no effect
# Target sequence (P34981 whole entry, looked up): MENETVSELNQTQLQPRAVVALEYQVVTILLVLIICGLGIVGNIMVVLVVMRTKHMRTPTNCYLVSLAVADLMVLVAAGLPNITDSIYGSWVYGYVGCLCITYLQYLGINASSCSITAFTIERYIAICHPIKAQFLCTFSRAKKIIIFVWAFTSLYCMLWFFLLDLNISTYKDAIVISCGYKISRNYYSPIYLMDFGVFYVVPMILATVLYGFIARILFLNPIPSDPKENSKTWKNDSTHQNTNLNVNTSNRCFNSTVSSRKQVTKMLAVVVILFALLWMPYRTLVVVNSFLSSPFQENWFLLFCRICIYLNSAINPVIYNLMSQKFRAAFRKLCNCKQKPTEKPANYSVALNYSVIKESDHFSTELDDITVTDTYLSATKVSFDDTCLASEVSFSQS
#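 In this calcium-flux screen, cells bearing human TRHR are dye-loaded with fluo-8, baselined for 10 cycles, then exposed to library compounds; positive kinetic calcium responses during the agonist phase mark hits, with TRH as control.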
# D1 PAM: human D1 dopamine receptor positive modulation; P21728; HEK293 TREx D1 cells, calcium flux, dopamine EC20 potentiation; potentiation, % at 10 µM; 360,000 compounds, 0.036% hits; in the data active = potentiation above about 30%; also: 0% is about no effect
# TRHR enhancer: TRH receptor (human) allosteric enhancement; P34981; TRHR cells, fluo-8 calcium fluorescence, EC20 TRH enhancement; 360,000 compounds, 0.66% hits; enhancement, % at 2 µM; in the data active = enhancement above about 30%; also: 0% is about no effect
#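 Enhancer read-out: after compound pinning and an initial kinetic agonist-mode read, an EC20 of TRH (10 nM final) was injected and fluo-8 calcium signal (Ex 480/Em 530) followed at 1 s/cycle for 100 cycles in TRHR-expressing cells.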
# * marks the source's active call; other numbers are inactive results; · = no result shown; ! = not confirmed by another sample. Shown are actives, neighbours in structure and some others; about 4.7% of the full set was active somewhere. Rule as the data show it, unless noted: active = activation above about 30%; inactive = the rest.
SMILES,D1 antagonist,D1 ag,TRHR agonist,D1 PAM,TRHR enhancer
O=C(COC(=O)c1cccc(S(=O)(=O)N2CCCCCC2)c1)Nc1ccccc1,19,6,1,8,-1
CCC(=O)N1c2ccccc2C(C)(c2ccccc2)CC1(C)C (stereo not given),11,-1,4,0,-11
COCCCNC(=O)c1cc2c(=O)oc3ccc(C)cc3c2s1,-13,-1,0,-3,-1
COc1ccc(CNc2ccc(Br)cc2)cc1,-9,4,0,0,5
Cc1cc2oc(C(=O)Nc3c(C)n(C)n(-c4ccccc4)c3=O)c(C)c2cc1C,-1,1,0,-3,0
Cc1ccccc1-c1noc(C(C)NC(=O)c2ccco2)n1 (stereo not given),-40*!,3,0,0,3
COc1ccc(C2(O)CCN(CC(=O)Nc3nccs3)CC2)c(OC)c1,-31*,2,0,-20,4
CCC(=O)N1c2ccccc2CC1C(=O)NCCc1ccccc1 (stereo not given),4,-1,0,0,-4
O=C(Nc1ccc(N2CCCC2)c(Cl)c1)c1cccs1,-32*,4,0,-6,0
CSc1ccc(C2NC(=O)CCC2[N+](=O)[O-])cc1 (stereo not given),-33*,1,0,-2,3
COC(=O)C1=C(C)NC2=C(C(=O)CC(c3cccs3)C2)C1c1ccsc1 (stereo not given),-48*,1,-1,-8,3
CCCCN(CC)C(=O)CCCn1c(=O)c2cccn2c2ccccc21,-15,2,0,-3,-3
Cc1cccc(OCCCCn2c(C3CC(=O)N(c4ccccc4Cl)C3)nc3ccccc32)c1 (stereo not given),-1,25,1,-3,33*
CC(=O)Nc1ccc(C(=O)OCC(=O)c2cccc([N+](=O)[O-])c2)cc1,-7,4,-1,-12,0
CCOc1ccc(C(=O)c2cn(CC(=O)Nc3ccc(F)c(F)c3)c3cc4c(cc3c2=O)OCCO4)cc1,12,1,2,0,-4
O=C(CC(=O)Nc1ccccc1[N+](=O)[O-])Nc1ccccc1[N+](=O)[O-],-34*,11,0,-7,-2
C[C@@H]1CCC(=O)N(C[C@@H](C)CSc2ccc(Br)cc2)CC1,-51*,-1,0,-1,-2
CN(C)CCN(C(=O)c1ccc2c(c1)OCCO2)c1nc2ccc(Cl)cc2s1,-4,6,0,-4,-1
Cc1noc(C)c1COC(=O)c1ccccc1Sc1ccccc1C#N,-38*,14,1,-10,-14
COc1cc(CN2CCC(CO)(Cc3cccc(C(F)(F)F)c3)CC2)ccc1F,-26,52*,-1,-6,1
COC(=O)c1ccc(NC(=O)c2cccc(OC)c2)cc1,-52*,23,-1,-3,-9
CCCCC1CCC(C(=O)N2CC(=O)Nc3ccc(Cl)cc3C2c2ccc(F)cc2)CC1 (stereo not given),-9,0,0,-1,3
CCCC(=O)C1=C(O)C(C(=O)OC)C(C)(C)CC1=NCc1ccccc1 (stereo not given),1,1,0,-7,-2
CC[n+]1ccc2cc(OC)c(OC)cc2c1Cc1ccc(OC)c(OC)c1,-49*,-1,2,0,-3
CCN1C(=O)c2ccccc2Sc2ccc(C(=O)NCCCN3CCOCC3)cc21,-4,1,-1,-11,32*
SMILES,D1 antagonist,D1 ag,TRHR agonist,D1 PAM,TRHR enhancer
O=C(COc1ccccc1)Nc1ccccc1C(=O)OCc1cc(=O)n2nc(C3CC3)sc2n1,2,-2,1,0,8
OC(COCCOc1ccc(Br)cc1)CN1CCN(Cc2ccccc2)CC1 (stereo not given),-31*,27,1,-11,11
Cc1ccc(N=Cc2sc(O)c3ccccc23)c(C)c1,-5,47*,10,-1,-4
Cc1ccc(C(=O)CCS(=O)(=O)c2ccc(Br)cc2)cc1,1,6,-1,-2,-1
O=C(Nc1ccc(Cc2ccncc2)cc1)c1ccc(Br)o1,-9,1,-1,-8,-4
C=C(C)c1cccc(C(C)(C)NC(=O)Nc2nncs2)c1,-28,1,-1,-1,6
Cc1ccc(-n2ncc(C(=O)NCCN3CCCC3)c2C2CCN(C(=O)OC(C)(C)C)CC2)cc1C,27,10,1,-3,10
CCN(CC)c1ccc2cc(C=O)c(=O)oc2c1,3,187*,116*,-4,9
CCOC(=O)C1CSC(CC(=O)Nc2ccc(OC(F)(F)F)cc2)C(=O)N1 (stereo not given),-32*,2,0,-4,-4
CCOc1cc(C(=O)NCc2ccc3c(c2)CCN3C(=O)CC)cc(OCC)c1OCC,-13,3,-2,-1,-1
CCOC(=O)c1sc2cc([N+](=O)[O-])cc(SCC(C)C)c2c1N,18,55*,14,-4,-1
O=C(Cc1ccccc1)Nc1ccc(NC(=O)c2cccs2)cc1Cl,-31*,7,0,-2,5
CCCc1cc(C(=O)Nc2ccc(C(=O)c3ccccc3)cc2)n(C)n1,-32*,14,3,-12,-9
CCOC(=O)Cn1c(=O)oc2cc(S(=O)(=O)NCCc3ccc(C)cc3)ccc21,0,1,1,-3,-3
c1cncc(-c2ccnc3ncnn23)c1,-3,4,0,0,33*
CCOC(=O)C1CCCN(C(=O)C2CCN(S(=O)(=O)c3c(C)noc3/C=C/c3ccc(C)cc3)CC2)C1 (stereo not given),-19,4,0,-1,3
CCc1ccc(NC(=O)C2=C(C)C(=O)OC23CCCCC3)cc1,-6,1,0,-3,-2
COc1cccc(C(C2C(=O)CC(C)(C)CC2=O)C2C(=O)CC(C)(C)CC2=O)c1,-1,2,-1,4,-3
Oc1ccccc1-c1cc(C(F)(F)C(F)F)[nH]n1,-12,10,1,-3,-7
CC1=C(C(=O)OCc2ccc(C)cc2)C(c2cccc(F)c2F)CC(=O)N1 (stereo not given),9,7,0,0,11
O=C(CC(=O)N/N=C/c1ccc(Cl)cc1Cl)NCc1ccccc1,0,2,0,2,0
CC(C)(C)C(=O)Cn1ncc(Cl)c(Cl)c1=O,5,11,0,-1,32*
O=C(Cc1ccc([N+](=O)[O-])cc1)OCc1ccc([N+](=O)[O-])cc1,-19,5,-1,-12,-8
Cc1ccc2c(c1)c1c(c(=O)n(-c3cccc(Cl)c3)c(=O)n1CC(=O)NCCC1=CCCCC1)n2C,-16,-1,0,1,0
